Bioassay records (PubChem BioAssay)
In the library only some 12% were active in any assay of this set; here they are far more common.
Sfp inh: qHTS Assay for Inhibitors of Bacillus subtilis Sfp phosphopantetheinyl transferase (PPTase). AID 1490, 2009. Potency, µM, without a hit: largest response in the series, negative = inhibition, actives largely listed as inhibitors. actives 3.5% (n = 310,000). 4'-phosphopantetheinyl transferase ffp (Bacillus subtilis), Q9F4F7. Biochemical Sfp PPTase activity, qHTS;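 also: the enzyme is Sfp with the accession as filed and its product quenches rhodamine fluorescence; 0% = enzyme reaction without inhibitor and -100% = no enzyme wells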
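Reaction rates are the 30-min fluorescence difference (ex 525, em 598 nm) in wells containing 15 nM Sfp, 5 uM rhodamine-CoA and 12.5 uM BHQ-2-YbbR at pH 7.6 with 10 mM MgCl2.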
JMJD2A Tudor inh: qHTS Assay for Inhibitors of JMJD2A-Tudor Domain; Lysine-specific demethylase 4A (Homo sapiens), O75164; AlphaScreen JMJD2A-Tudor / H3K4me3 peptide binding; Potency, µM (titrated, usually from 114 µM), for inactives: at the top dose activity change, negative = inhibition, hits mostly inhibitors; actives 4.4% (n = 390,000); also: % is scaled to controls: 0 for no effect and ±100 for the full control effect; nearly all actives have a fitted effect of over 50% in size
HP1b binding inh: HTS for Inhibitors of HP1-beta Chromodomain Interactions with Methylated Histone Tails | Potency, µM (top dose mostly 114 µM), for inactives: top-dose activity change, negative = inhibition, most hits filed as inhibitors | actives 0.56% (n = 390,000) | AlphaScreen HP1-beta / biotin-H3K9me3 peptide binding | AID 540317, 2011; also: nearly all actives have a fitted effect of over 70% in size
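HP1-beta protein (50 nM final) preincubated 30 min at room temperature with biotinylated H3(1-18)K9me3 peptide (50 nM) in PBS pH 7.4, 0.01% Tween-20, then compound added for 30 min. AlphaScreen streptavidin donor/nickel chelate acceptor beads (10 ug/mL final), 30 min dark, luminescence read.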
G9a inh: qHTS Assay for Inhibitors of Histone Lysine Methyltransferase G9a; Histone-lysine N-methyltransferase EHMT2 (Homo sapiens), Q96KQ7; G9a H3K9 monomethylation, AlphaScreen, 2 h; Potency, µM (series often up to 102 µM), for inactives: at the top dose activity, negative = inhibition, most hits filed as inhibitors; actives 8.8% (n = 350,000); AID 504332, 2011; also: % is scaled to controls: 0 for no effect and ±100 for the full control effect; nearly all actives have a fitted effect of over 75% in size
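Chemiluminescent proximity detection of H3K9 monomethylation, read after 10 min bead incubation in the dark. Reaction: 20 nM G9a, 500 nM biotin-H3K9 peptide, 20 uM SAM cofactor, 2 h, room temperature, following 15 min enzyme-compound preincubation.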
BAZ2B inh: qHTS Assay for Inhibitors of BAZ2B. Potency, µM (titrated, usually from 114 µM), inactives show at the highest dose activity change, negative = inhibition, usual class: inhibitors. Bromodomain adjacent to zinc finger domain protein 2B (Homo sapiens), Q9UIF8. AlphaScreen BAZ2B-H3K14Ac peptide displacement. actives 4.4% (n = 360,000). AID 504333, 2011; also: % is scaled to controls: 0 for no effect and ±100 for the full control effect; nearly all actives have a fitted effect of over 60% in size
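AlphaScreen luminescence quantifies BAZ2B engagement of H3K14Ac peptide; the protein and biotinylated peptide are both at 50 nM final, buffer PBS pH 7.4 with 0.01% Tween-20, all steps at room temperature.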
TDP1 block: qHTS Assay for Inhibitors of Tyrosyl-DNA Phosphodiesterase (TDP1). Tyrosyl-DNA phosphodiesterase 1 (Homo sapiens), Q9NUW8. recombinant TDP1, AlphaScreen DNA substrate cleavage. Potency, µM (titrated, usually from 130 µM), for the others: at the top dose activity change, negative = inhibition, most hits filed as inhibitors. actives 0.28% (n = 350,000). AID 485290, 2010; also: % is scaled to controls: 0 for no effect and ±100 for the full control effect; nearly all actives have a fitted effect of over 40% in size
Target sequence (Q9NUW8 whole entry, looked up): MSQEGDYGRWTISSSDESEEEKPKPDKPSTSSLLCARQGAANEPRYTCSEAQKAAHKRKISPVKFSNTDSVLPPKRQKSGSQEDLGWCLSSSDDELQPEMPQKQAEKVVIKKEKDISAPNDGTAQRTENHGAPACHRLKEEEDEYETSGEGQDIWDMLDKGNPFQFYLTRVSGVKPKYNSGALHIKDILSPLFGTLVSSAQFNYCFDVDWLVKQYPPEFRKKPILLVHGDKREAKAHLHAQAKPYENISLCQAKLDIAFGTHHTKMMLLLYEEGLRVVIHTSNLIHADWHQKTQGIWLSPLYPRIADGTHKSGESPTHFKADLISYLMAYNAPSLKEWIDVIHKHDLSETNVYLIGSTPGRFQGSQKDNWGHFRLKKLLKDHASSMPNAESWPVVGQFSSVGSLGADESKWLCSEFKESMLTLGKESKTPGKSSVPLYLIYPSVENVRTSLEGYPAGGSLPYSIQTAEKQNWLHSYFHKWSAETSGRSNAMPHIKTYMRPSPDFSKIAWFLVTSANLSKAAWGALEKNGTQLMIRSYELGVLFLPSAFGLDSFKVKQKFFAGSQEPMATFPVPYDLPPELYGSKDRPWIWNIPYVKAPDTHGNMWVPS
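Recombinant human Tdp1 (E. coli-expressed, 1 nM final) preincubated with compounds 15 min at room temperature, then 5'-biotin/3'-phosphotyrosine-FITC DNA substrate (15 nM final) added for 5 min. AlphaScreen beads (10 ug/ml final) added 10 min; cleavage lowers signal.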
* hit, by the source's call; [ ] = another dose, or the depositor's remark. Calls follow the shape of the dose curve; as a rule, active = well fitted curve in the direction sought with a large enough effect; inconclusive = small, poorly fitted or top-dose-only effect, or another doubt; inactive = no such curve, though single readings can be large; an effect the other way counts as inactive or inconclusive. Potency is read from the fitted curve at half-maximal effect.

`COc1ccc(-c2[nH]ncc2CNC(C)c2cn(C)nc2C)c(F)c1` (stereo not given) gave Sfp inh 13.0%, JMJD2A Tudor inh -18.8%, HP1b binding inh 66.3%, G9a inh -3.7%, BAZ2B inh 0.6% and TDP1 block 9.0%.
CCOc1ccccc1NC(=O)CSc1nc(=O)n(CCCN2CCOCC2)c2c1CCCC2 was read as JMJD2A Tudor inh -6.2%, HP1b binding inh 13.0%, G9a inh -2.7%, BAZ2B inh 9.6% and TDP1 block 0.1%.
For Cc1cc(Br)ccc1NC(=O)c1coc(=O)c2ccccc12 the results were JMJD2A Tudor inh 7.1%, HP1b binding inh 22.4%, G9a inh -21.4%[59 µM], BAZ2B inh -9.7% and TDP1 block 1.9%.
CC(O)/C=C/c1cccc[n+]1C (stereo not given) was read as Sfp inh -20.9%, JMJD2A Tudor inh 39.8µM*, HP1b binding inh 19.0%, G9a inh 10µM*, BAZ2B inh 3.8% and TDP1 block -2.9%.
For N#Cc1cccc(NC(=O)Cn2c3[n+](c4ccc(C(F)(F)F)cc42)CCCCC3)c1 the results were Sfp inh -0.8%, JMJD2A Tudor inh -14.8%, HP1b binding inh 0.9%, G9a inh 8.91µM*, BAZ2B inh 2.5% and TDP1 block 5.8%.
CCNC(=O)Nc1ccc(-n2nc(C)c(C(=O)OCC)c2C)nc1 was read as Sfp inh 7.6%, JMJD2A Tudor inh 20µM*, HP1b binding inh 0.2%, G9a inh -0.9%, BAZ2B inh -21.0% and TDP1 block 2.9%.
Screening Cn1cnnc1SCC(=O)NNC(=O)COc1ccc(Cl)cc1 returned Sfp inh 6.2%, JMJD2A Tudor inh -9.7%, HP1b binding inh 32.2%, G9a inh -28.7%, BAZ2B inh 9.0% and TDP1 block 5.4%.
For O=C(O)CN1CCN(c2ncc(C(F)(F)F)cc2Cl)CC1 the results were Sfp inh 3.0%, JMJD2A Tudor inh -28.0%, HP1b binding inh 9.0%, G9a inh 50.1µM*, BAZ2B inh -12.4% and TDP1 block 2.7%.
For O=C(/C=C/c1ccco1)Nc1ccccc1C(=O)Nc1cccc(C(=O)O)c1 the results were Sfp inh inconclusive, JMJD2A Tudor inh -30.3%, HP1b binding inh -3.9%, G9a inh 50.1µM* and BAZ2B inh -22.9%.
`O=c1cc(OCc2ccccc2)cc[nH]1` gave JMJD2A Tudor inh 11.2µM*, HP1b binding inh 8.91µM*, G9a inh inconclusive, BAZ2B inh 2.82µM* and TDP1 block 10.3%.
Screening COc1ccccc1CNS(=O)(=O)c1ccc2[nH]cc(C(=O)O)c(=O)c2c1 returned Sfp inh 14.4%, JMJD2A Tudor inh 39.8µM*, HP1b binding inh inconclusive, G9a inh -20.9%[59 µM], BAZ2B inh -9.9% and TDP1 block -7.2%.
`Cc1ccc(NC(=O)Cn2c(-c3cncs3)nc3ccccc32)c(Br)c1` gave JMJD2A Tudor inh -34.6%, HP1b binding inh 7.0%, G9a inh -33.8%[59 µM], BAZ2B inh -8.8% and TDP1 block 7.0%.
Screening CC(=O)Nc1ccc(SC[C@H](C)CN2CC[C@H](O)CCC2=O)cc1 returned JMJD2A Tudor inh -2.9%, HP1b binding inh 60.4%, G9a inh 19.5%[2.33 µM], BAZ2B inh -3.7% and TDP1 block 0.7%.
Screening CC1CCCC(C)N1C(=O)Cc1ccccc1 (stereo not given) returned Sfp inh 9.6%, JMJD2A Tudor inh -5.5%, HP1b binding inh 21.4%, G9a inh 5.6%[12.7 µM], BAZ2B inh 8.7% and TDP1 block -2.0%.
Screening C#CCSc1nccc(-c2nn(-c3ccc(C)cc3)ccc2=O)n1 returned Sfp inh 79.4µM*, JMJD2A Tudor inh 79.4µM*, HP1b binding inh inconclusive, G9a inh -38.1%[12.7 µM], BAZ2B inh -2.2% and TDP1 block 2.9%.
Screening CN1CCC(N(C)C(=S)NC(=O)C23CC4CC(CC(C4)C2)C3)CC1 returned Sfp inh -10.9%, JMJD2A Tudor inh -4.4%, HP1b binding inh -10.7%, G9a inh 39.8µM*, BAZ2B inh 10.1% and TDP1 block 3.2%.
COC(=O)CCCCC1SCC2NC(=O)NC21O (stereo not given) was read as Sfp inh 20.1%, JMJD2A Tudor inh 0.891µM*, HP1b binding inh -95.0%, G9a inh 8.91µM*, BAZ2B inh 2.24µM* and TDP1 block 14.1%.
Screening CC12CCC(c3n[nH]c(=S)nc31)C2(C)C (stereo not given) returned Sfp inh inconclusive, JMJD2A Tudor inh 20µM*, HP1b binding inh -30.9%, G9a inh 8.91µM*, BAZ2B inh -10.7% and TDP1 block -2.6%.
`COc1ccc(-c2nc3c(c4c2C[C@H](c2ccccc2)OC4)CN(C(=O)NCCc2c[nH]c4ccccc24)CC3)c(C)c1` gave Sfp inh 16.1% and TDP1 block 0.2%[12.3 µM].
For COc1ccc2c(c1)c(=O)oc1c(C)c(OC(C)C(=O)N[C@@H](Cc3c[nH]c4ccc(O)cc34)C(=O)O)ccc12 (stereo not given in full) the results were Sfp inh -0.3%, JMJD2A Tudor inh inconclusive, HP1b binding inh 5.6% and BAZ2B inh 50.1µM*.
Screening Cc1ccc(S(=O)(=O)CCC(=O)Nc2ccc3c(c2)OCO3)cc1 returned Sfp inh -75.2%, JMJD2A Tudor inh -8.2%, HP1b binding inh 6.7%, G9a inh 17.9%[12.7 µM], BAZ2B inh 3.8% and TDP1 block 8.0%.
`CCNc1nc(NCC)nc(N(CC)C(N)=S)n1` gave Sfp inh -29.7%, JMJD2A Tudor inh -10.4%, HP1b binding inh -3.9%, G9a inh 1.78µM*, BAZ2B inh -24.0% and TDP1 block 8.4%.
CCN(C(=O)COC(=O)c1nc(Cl)ccc1Cl)C1CCS(=O)(=O)C1 (stereo not given) was read as JMJD2A Tudor inh -13.7%, HP1b binding inh 3.3%, G9a inh 1.41µM*, BAZ2B inh -3.3% and TDP1 block -5.1%.
Screening O=C1Cc2cc(S(=O)(=O)N3CCN(c4ccc(C(F)(F)F)cc4)CC3)ccc2N1 returned JMJD2A Tudor inh -29.8%[229 µM].
